Measurements taken from PubChem BioAssay (NCATS).
Values joined by “and” are separate entries in the source; they are usually repeats but may differ in a detail not shown here. Equal entries are not always repeated. Inconclusive results are not listed. Entries that show only a call come without a potency. Active and inactive are the calls of the source. Unless noted, calls follow the shape of the dose curve; as a rule, active = well fitted curve in the direction sought with a large enough effect; inconclusive = small, poorly fitted or top-dose-only effect, or another doubt; inactive = no such curve, though single readings can be large; an effect the other way counts as inactive or inconclusive.

Legend:
[1] = biological target: Alpha-galactosidase A (Homo sapiens) (UniProt P06280); assay: Counterscreen for Glucocerebrosidase Inhibitors: qHTS Assay for Human alpha-Galactosidase at pH 4.5 (AID 992)
Sequence of Alpha-galactosidase A (Homo sapiens) (P06280 whole entry, looked up): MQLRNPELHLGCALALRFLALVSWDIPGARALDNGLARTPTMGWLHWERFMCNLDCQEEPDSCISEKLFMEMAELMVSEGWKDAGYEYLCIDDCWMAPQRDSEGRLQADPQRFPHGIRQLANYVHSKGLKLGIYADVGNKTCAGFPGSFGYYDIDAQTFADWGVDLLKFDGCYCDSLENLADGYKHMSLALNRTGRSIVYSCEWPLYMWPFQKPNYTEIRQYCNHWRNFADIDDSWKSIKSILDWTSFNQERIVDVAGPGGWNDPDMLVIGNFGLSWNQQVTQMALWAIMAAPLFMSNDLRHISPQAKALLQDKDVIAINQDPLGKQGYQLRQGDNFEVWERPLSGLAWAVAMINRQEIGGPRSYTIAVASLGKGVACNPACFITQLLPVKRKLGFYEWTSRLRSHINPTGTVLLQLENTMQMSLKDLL
How it was run: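 Fluorogenic 1536-well qHTS at pH 4.5 (citrate, Tween-20): 2 nM enzyme, 80 uM 4-MU-alpha-galactoside, 20 min room temperature, NaOH/glycine stop. Titration 0.7 nM to 77 uM, data normalized to no-enzyme and full-activity controls, Hill-fitted AC50.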

[2] = biological target: alpha-glucosidase (Oryza sativa, rice) (UniProt Q653V4); assay: Counterscreen for Glucocerebrosidase Inhibitors: qHTS Assay for Rice alpha-Glucosidase at pH 5.0 (AID 997)
How it was run: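 Endpoint fluorogenic assay at pH 5.0: compounds (0.7 nM to 77 uM) titrated against 4 nM rice enzyme and 400 uM 4-MU-alpha-glucoside for 20 min at room temperature; NaOH/glycine stop, read ex 365/em 440 nm, Hill-fitted AC50.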

[3] = qHTS Assay for Lipid Storage Modulators (AID 1519; calls by dose curve); settings: Drosophila S3 cells, BODIPY lipid droplet/cell ratio, laser cytometry, cells loaded with oleic acid
How it was run: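 Cells seeded at 5,000 per well were treated with compounds over a concentration series and loaded with oleic acid (400 uM, as added). Lipid droplet fluorescence (488 nm excitation, 500-530 nm channel) was read by laser-scanning cytometry and normalized to 20 uM Triacsin C.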

[4] = Cell Viability - LYMP2-020 (AID 986); also: nearly all actives have a fitted effect of over 55% in size
How it was run: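 qHTS, 2500 cells/well; 5 hr then 24 hr compound exposure, 37 C; CellTiter-Glo luminescence after 30 min RT; ATP decrease taken as cytotoxicity; AC50 via Hill equation; tetraoctylammonium bromide positive control.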

[5] = Cell Viability - LYMP2-022 (AID 987); also: nearly all actives have a fitted effect of over 55% in size
How it was run: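 Luminescent ATP read-out (CellTiter-Glo, 30 min, RT) after 24 hr, 37 C compound exposure of 2500 human lymphoblastoid cells/well in complete medium. Cytotoxicity taken as concentration-dependent ATP loss; AC50 from standard Hill equation.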

[6] = Cell Viability - LYMP2-024 (AID 988); also: nearly all actives have a fitted effect of over 60% in size
How it was run: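 ATP-based luminescence (CellTiter-Glo, 30 min RT) after 24 h compound exposure at 37 C of 2500 lymphoblastoid cells/well; decrease in ATP taken as cytotoxicity. qHTS concentration-response fitted to standard Hill equation for AC50.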

[7] = Cell Viability - LYMP2-026 (AID 989); also: nearly all actives have a fitted effect of over 50% in size
How it was run: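 qHTS cytotoxicity: 2500 cells/well, 5 hr 37 C, compound 24 hr 37 C, CellTiter-Glo 30 min RT, luminescence. Tetraoctylammonium bromide positive control. AC50 via standard Hill fit.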

[8] = Cell Viability - LYMP1-002 - Assay at 24 hr (AID 993)
How it was run: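 CellTiter-Glo luminescence (intracellular ATP) after 24 h compound exposure, 37 C, in LYMP1-002 human lymphoblastoid cells; decreased ATP taken as cytotoxicity. AC50 from standard Hill fit of concentration-response curves.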

[9] = Cell Viability - LYMP1-002 - Assay at 40 hr (AID 994); also: nearly all actives have a fitted effect of over 60% in size
How it was run: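 qHTS cytotoxicity; 2500 cells/well, 5 hr 37 C settle, compound 40 hr 37 C. CellTiter-Glo, 30 min RT, luminescence (ATP). Concentration-response, Hill fit → AC50. Pos. ctrl tetraoctylammonium bromide.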

[10] = biological target: DNA repair nuclease/redox regulator APEX1 (Homo sapiens) (UniProt P27695); assay: qHTS Validation Assay for Inhibitors of the Human Apurinic/apyrimidinic Endonuclease 1 (APE1) (AID 1705; also: potency is read from the fitted curve at half-maximal effect)
Sequence of DNA repair nuclease/redox regulator APEX1 (Homo sapiens) (P27695 whole entry, looked up): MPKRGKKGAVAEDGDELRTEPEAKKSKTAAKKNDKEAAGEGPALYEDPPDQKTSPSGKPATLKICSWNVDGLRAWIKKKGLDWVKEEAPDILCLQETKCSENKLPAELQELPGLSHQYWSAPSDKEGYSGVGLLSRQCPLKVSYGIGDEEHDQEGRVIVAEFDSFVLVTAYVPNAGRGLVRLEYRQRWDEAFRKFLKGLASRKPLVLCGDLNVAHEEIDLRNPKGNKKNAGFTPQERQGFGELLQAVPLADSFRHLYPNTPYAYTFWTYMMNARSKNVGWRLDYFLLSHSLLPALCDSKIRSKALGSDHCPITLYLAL
How it was run: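 Human APE1 was preincubated with compound for 15 min at room temperature, then 50 nM (final) THF-abasic double-stranded DNA substrate bearing 5'-TAMRA and 3'-BHQ-2 was added. Incision-driven fluorescence rise (ex 525/em 598 nm) was read kinetically.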

[11] = Counterscreen for APE1 Inhibitors: Fluorescent Dye Displacement Validation Assay (AID 1707)
How it was run: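 Counterscreen flags promiscuous DNA binders: compounds displacing ThO from duplex DNA (abasic THF site, 50 nM) reduce 540 nm emission (480 nm excitation). ThO 250 nM final; Tris-HCl pH 7.5 with NaCl, MgCl2 and Tween-20.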

[12] = biological target: Endonuclease 4 (Escherichia coli (strain K12)) (UniProt P0A6C1); assay: Counterscreen for APE1 Inhibitors: qHTS Validation Assay for Inhibitors of Endonuclease IV (AID 1708); also: potency is read from the fitted curve at half-maximal effect; settings: E. coli endonuclease IV, DNA cleavage fluorescence
How it was run: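 Read-out: fluorescence rise (ex 525/em 598 nm) from incision of a TAMRA/BHQ-2 double-stranded THF abasic-site substrate (50 nM), measured kinetically; third-minus-first read difference gave reaction progress. Enzyme 2 nM.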

[13] = qHTS for differential inhibitors of proliferation of Plasmodium falciparum line 7G8 (AID 1815);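 also: parasite growth measured after three days of incubation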
[14] = qHTS for differential inhibitors of proliferation of Plasmodium falciparum line GB4 (AID 1816);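 also: parasite growth measured after 72 h incubation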
[15] = qHTS for differential inhibitors of proliferation of Plasmodium falciparum line 3D7 (AID 1876);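 also: parasite growth measured after three days of culture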
[16] = qHTS for differential inhibitors of proliferation of Plasmodium falciparum line D10 (AID 1877);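 also: parasites grown with compound for 72 h before DNA staining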
[17] = qHTS for differential inhibitors of proliferation of Plasmodium falciparum line Dd2 (AID 1882);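 also: compound exposure of 72 h on infected erythrocytes; nearly all actives have a fitted effect of over 65% in size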
How it was run: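 RBC culture, 0.3% parasitemia / 2.5% Hct final; cpd added by pin tool in DMSO; 72 h, 37 C, 5% CO2; lysis buffer + SYBR Green I, o/n RT dark; FI 485/535; norm. to artemisinin 0.29 uM and DMSO.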

[18] = qHTS for differential inhibitors of proliferation of Plasmodium falciparum line HB3 (AID 1886); settings: Potency: Plasmodium falciparum HB3 proliferation inhibition;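 also: parasites grown with compound for 72 h before SYBR Green readout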
[19] = qHTS Assay for Modulators of Human Peripheral Myelin Protein 22 (PMP22) Expression/Activity (AID 1967; active = well fitted curve in the direction sought with a large enough effect in the signal ratio; the % refers to the signal ratio)
How it was run: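 MSC80 mouse Schwann cells stably carrying Pmp22 promoter–green click beetle luciferase plus EF-alpha–red luciferase control were dosed for 24h at 37 °C. Dual-colour luminescence was filter-overlap corrected; %Activity came from green/red ratio versus untreated cells.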

[20] = measured here: cell count channel max response
[21] = measured here: lipid channel max response

CC(C)(C)NC[C@H](O)COc1nsnc1N1CCOCC1
outcome [1]: inactive | outcome [2]: inactive | activity change, negative = inhibition ([3]; at 25.7 µM (top of the series)): -2.08% (inactive) | activity change, negative = inhibition ([3]; at 57.5 µM (top of the series)): 1.69% (inactive) | max response [3, 20]: 10% and 1.77% | max response [3, 21]: 6.06% and 5.65%

O=C(O)c1ccc(S(=O)(=O)N(Cl)Cl)cc1
Potency [4]: inactive | outcome [5]: inactive | Potency [6]: inactive | outcome [7]: inactive | outcome [8]: inactive | Potency [9]: inactive | activity change, negative = inhibition ([3]; at 57.5 µM (top of the series)): 9.84% (inactive) | max response [3, 20]: 17.1% | max response [3, 21]: 34.6%

Oc1ccc(Cl)cc1Cc1cc(Cl)ccc1O
outcome [8]: inactive

CN(C)CCC[C@@]1(c2ccc(F)cc2)OCc2cc(C#N)ccc21
outcome [1]: inactive | outcome [2]: inactive | activity change, negative = inhibition ([3]; at 57.5 µM (top of the series)): 0.0614% (inactive) and -1.76% (inactive) | max response [3, 20]: 5.54% and 6.49% | max response [3, 21]: 4.25% and 5%

COc1cc(N)c(Cl)cc1C(=O)NC1CCN(Cc2ccccc2)CC1
activity change, negative = inhibition ([3]; at 25.7 µM (top of the series)): 0.953% (inactive) | activity change, negative = inhibition ([3]; at 57.5 µM (top of the series)): 9.3% (inactive) | max response [3, 20]: -2.73% and -2.52% | max response [3, 21]: -0.303% and 10.6%

COc1ccc(C(Cl)=C(c2ccc(OC)cc2)c2ccc(OC)cc2)cc1
Potency [4]: inactive | outcome [5]: inactive | Potency [6]: inactive | outcome [8]: inactive | Potency [9]: inactive | activity change, negative = inhibition ([3]; at 25.7 µM (top of the series)): 1.46% (inactive) | max response [3, 20]: -13.4% | max response [3, 21]: -12.3%

CCCN(CCC)S(=O)(=O)c1ccc(C(=O)O)cc1
Potency [4]: inactive | outcome [5]: inactive | Potency [6]: inactive | outcome [7]: inactive | outcome [8]: inactive | Potency [9]: inactive

O=C1C(O)=C(O)C(=O)C(O)=C1O
activity change, negative = inhibition ([3]; at 25.7 µM (top of the series)): -0.531% (inactive) | activity change, negative = inhibition ([3]; at 57.5 µM (top of the series)): 9.14% (inactive) | max response [3, 20]: -3.62% and 13.5% | max response [3, 21]: -3.42% and 27.1%

CCN(CC)CCNC(=O)COc1ccc(OC)cc1
activity change, negative = inhibition ([3]; at 25.7 µM (top of the series)): -2.56% (inactive) | activity change, negative = inhibition ([3]; at 57.5 µM (top of the series)): 3.31% (inactive) | max response [3, 20]: 7.9% and 27.2% | max response [3, 21]: 4.41% and 33.1%

CC(=O)OCC1=C(C(=O)O)N2C(=O)[C@@H](NC(=O)CSc3ccncc3)[C@H]2SC1
Potency [10]: 8.91 µM (active) | outcome [11]: inactive | Potency [12]: 15.8 µM (active) | outcome [13]: inactive | outcome [14]: inactive | Potency [15]: inactive | outcome [16]: inactive | outcome [17]: inactive | Potency [18]: inactive | outcome [19]: inactive

CCN(CC)CCNC(=O)c1cc(Br)c(N)cc1OC
activity change, negative = inhibition ([3]; at 25.7 µM (top of the series)): -3.04% (inactive) | activity change, negative = inhibition ([3]; at 57.5 µM (top of the series)): 5.14% (inactive) | max response [3, 20]: -6.94% and 12.8% | max response [3, 21]: -8.36% and 21.9%

CCOc1ccccc1C(N)=O
Potency [4]: inactive | outcome [5]: inactive | Potency [6]: inactive | outcome [7]: inactive | outcome [8]: inactive | Potency [9]: inactive
